Data: PubChem BioAssay (NCI)
This is part of a sample that, as a whole, favours compounds with a hit. Of some 83,000 tested, about 20% had one in any assay.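 A percent growth of 40 corresponds to 60% growth inhibition; 0 means no net growth; -100 means all cells died. Active threshold: below 10.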 Calls of active or inactive are those of the source.

What was measured:
Test in all cases: NCI-60 one-dose screen, 48 h (100 = growth as untreated, 0 = no growth, -100 = all killed)
Conditions in all cases: 10 µM unless noted
T-47D breast = system: T-47D breast
BT-549 breast = system: BT-549 breast
MDA-MB-435 melanoma = system: MDA-MB-435 melanoma
SW-620 colon = system: SW-620 colon
MCF7 breast = system: MCF7 breast
HCT-116 colon = system: HCT-116 colon
HCC-2998 colon = system: HCC-2998 colon
KM12 colon = system: KM12 colon

Measured: growth

CCc1nnc(NC(=O)c2nnn(-c3ccccc3)c2-c2ccco2)s1
inactive: T-47D breast 85% | BT-549 breast 102% | MDA-MB-435 melanoma 97.1% | SW-620 colon 98.5% | MCF7 breast 78.6% | HCT-116 colon 64.2% | HCC-2998 colon 110% | KM12 colon 96.9%

O=c1c2cccc(F)c2sc2c(NCCCNCCO)nc3ccccc3c12
inactive: T-47D breast 51.8% | BT-549 breast 72.6% | MCF7 breast 20.2%
active: MDA-MB-435 melanoma 6.93% | SW-620 colon -68.1% | HCT-116 colon 0.842% | HCC-2998 colon -51.7% | KM12 colon 9.05%

O=C1CN(CCN2CC(=O)N(Cc3ccccc3)C(=O)C2)CC(=O)N1Cc1ccccc1
inactive: T-47D breast 99% | BT-549 breast 104% | MDA-MB-435 melanoma 106% | SW-620 colon 96.8% | MCF7 breast 94.7% | HCT-116 colon 98.6% | HCC-2998 colon 121% | KM12 colon 103%

O=c1c2cc(F)ccc2sc2c(N3CCNCC3)nc3ccc(F)cc3c12
inactive: T-47D breast 22.2% | BT-549 breast 79.8%
active: MDA-MB-435 melanoma -94.3% | SW-620 colon -84.4% | MCF7 breast -62.9% | HCT-116 colon -61.2% | HCC-2998 colon -90.8% | KM12 colon -78.4%

CCN(CC)CCNC(=O)c1cn2ncnc(Oc3ccc(NC(=O)Nc4ccc(Cl)c(C(F)(F)F)c4)cc3)c2c1C
active: T-47D breast -64.3% | BT-549 breast -32.5% | MDA-MB-435 melanoma -81.4% | SW-620 colon -85.6% | MCF7 breast -84.4% | HCT-116 colon -95.3% | HCC-2998 colon -95.8% | KM12 colon -80.4%

COc1ccc(OC)c(/C=C/C(=O)N/N=C/c2ccccc2)c1
active: MDA-MB-435 melanoma -7.51%
inactive: T-47D breast 39.7% | BT-549 breast 60.8% | SW-620 colon 28.7% | MCF7 breast 17.3% | HCT-116 colon 14.2% | HCC-2998 colon 66.4% | KM12 colon 31%

COc1ccc(C(Cc2ccccc2)NCCN2CCOCC2)cc1 (configuration not stated)
inactive: T-47D breast 85.4% | BT-549 breast 82.1% | MDA-MB-435 melanoma 105% | SW-620 colon 107% | MCF7 breast 89.2% | HCT-116 colon 95.9% | HCC-2998 colon 86.6% | KM12 colon 104%

Cc1ccc(S(=O)(=O)Oc2ccc(NC(=O)c3ccc(Cl)cc3)cc2)cc1
inactive: T-47D breast 98.1% | BT-549 breast 90.8% | MDA-MB-435 melanoma 105% | SW-620 colon 103% | MCF7 breast 91.8% | HCT-116 colon 81% | HCC-2998 colon 104% | KM12 colon 103%

N#C/C(=C\c1cccc2cnccc12)n1nnc2cccc(F)c21
inactive: T-47D breast 23.5% | BT-549 breast 17% | MDA-MB-435 melanoma 29% | SW-620 colon 21.5% | MCF7 breast 19.3% | HCT-116 colon 10.4% | HCC-2998 colon 42.7% | KM12 colon 62.1%

COc1cccc(-c2nn(-c3ccccc3)cc2-c2ccnc(N3CCOCC3)c2)c1
inactive: T-47D breast 51.7% | BT-549 breast 87.9% | MDA-MB-435 melanoma 98.9% | SW-620 colon 105% | MCF7 breast 87% | HCT-116 colon 79.8% | HCC-2998 colon 93.8% | KM12 colon 86.1%

COc1cc(CCC[P+](c2ccccc2)(c2ccccc2)c2ccccc2)c(OC)c2c1OCO2
active: MDA-MB-435 melanoma 3.48% | MCF7 breast 9.9% | KM12 colon 6.93%
inactive: T-47D breast 13.9% | BT-549 breast 15.8% | SW-620 colon 31.1% | HCT-116 colon 16.4% | HCC-2998 colon 26.7%

O=C1c2cccc3cccc(c23)C(=O)N1Nc1nc(NC2CCCCC2)nc(N2CCOCC2)n1
inactive: T-47D breast 88.4% | BT-549 breast 110% | MDA-MB-435 melanoma 103% | SW-620 colon 98.1% | MCF7 breast 89.3% | HCT-116 colon 93.6% | HCC-2998 colon 111% | KM12 colon 98.9%

O=C1c2ccccc2NC(n2sc3ccccc3c2=O)N1c1ccccc1 (configuration not stated)
inactive: T-47D breast 96.4% | BT-549 breast 104% | MDA-MB-435 melanoma 111% | SW-620 colon 104% | MCF7 breast 94.3% | HCT-116 colon 95.7% | HCC-2998 colon 103% | KM12 colon 92.9%

C=C1C(=O)O[C@H]2[C@H]1CC/C(COC(=O)CSCC(=O)OC/C1=C/CC[C@@]3(C)O[C@H]3[C@H]3OC(=O)C(=C)[C@@H]3CC1)=C\CC[C@@]1(C)O[C@@H]21
active: BT-549 breast -1.44% | SW-620 colon -29% | HCT-116 colon -46.6%
inactive: T-47D breast 12.3% | MDA-MB-435 melanoma 26.8% | MCF7 breast 23.4% | HCC-2998 colon 94.5% | KM12 colon 69.4%
